Over roughly 81,000 sequences, “one-hybrid fitness for binding NBS DNA” has its median near -0.1; the highest 2% begin near 0.36. This excerpt belongs to a sample that is enriched for the highest values.
B1: Caulobacter ParB omega fusion; a variant is named by its letters at X, in order, B8GW30 (parent)
chain: MESVVVGEPGMSEGRRGLGRGLSALLGEVDAAPAQAPGEQLGGSREAPIEILQRNPDQPRRTFREEDLEDLSNSIREKGVLQPILVRPSPDTAGEYQIVAGERAWRAAQRAGLKTVPIMVRELDDLAVLEIGIIENVQRADLNVLEEALSYKVLMEKFERTQENIAQTIGKSXSHVANXMRLLXLPDEVQSYLVSGELTAXHARAIAAAADPVALAKQIIEGGLSVRETEALARKAPNLSAGKSKGGRPPRVKDTDTQALESDLSSVLGLDVSIDHRGSTGTLTITYATLEQLDDLCNRLTRGI

Variants of: B1
Experiment: one-hybrid fitness for binding NBS DNA (the Noc-binding site; scaled: cognate 1, non-cognate 0); higher = stronger binding
Details: with NBS DNA site
In short: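 Fitness is the rescaled log change in variant-to-wild-type read ratio, measured by Illumina sequencing of plasmids before and after bacterial one-hybrid selection. The scale puts cognate at 1 and non-cognate at 0. Selection of Caulobacter ParB libraries, four specificity codons randomised, took place in E. coli USO with a HIS3 reporter, site 19 bp from the promoter, over 48 hours at 37°C on M9-minus-histidine with 0.1 mM IPTG and 5 mM 3-AT.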

| Variant | one-hybrid fitness for binding NBS DNA |
| --- | --- |
| KFSS | ≤ 0.2 |
| KFVF | ≤ 0.2 |
| LRQC | ≤ 0.2 |
| DWDT | ≤ 0.2 |
| RASG | ≤ 0.2 |
| RAST | 0.405 |
| RAIT | 0.22 |
| WCGS | ≤ 0.2 |
| WSGA | ≤ 0.2 |
| LRTY | ≤ 0.2 |
| RLRS | 0.541 |
| RCDS | ≤ 0.2 |
| RSYS | 0.409 |
| RLRH | 0.322 |
| RPRS | ≤ 0.2 |
| RCYS | 0.521 |
| RCRD | ≤ 0.2 |
| RCRS | 0.661 |
| RSPS | ≤ 0.2 |
| RLYS | 0.34 |
| RCIS | 0.281 |
| RSIS | 0.203 |
| PGSA | ≤ 0.2 |
| INQF | ≤ 0.2 |
| RCMW | ≤ 0.2 |

| Variant | one-hybrid fitness for binding NBS DNA |
| --- | --- |
| QPWY | ≤ 0.2 |
| PDHS | ≤ 0.2 |
| CDSD | ≤ 0.2 |
| TLGI | ≤ 0.2 |
| NQER | ≤ 0.2 |
| HRCR | ≤ 0.2 |
| DVPR | ≤ 0.2 |
| LVEQ | ≤ 0.2 |
| RSRN | ≤ 0.2 |
| RMRN | 0.25 |
| RSRS | 0.593 |
| RFRS | 0.446 |
| RFYS | ≤ 0.2 |
| RSRD | ≤ 0.2 |
| RMRS | 0.642 |
| RFIS | ≤ 0.2 |
| RMYS | 0.361 |
| GATS | ≤ 0.2 |
| FYHG | ≤ 0.2 |
| RQDG | ≤ 0.2 |
| PLRC | ≤ 0.2 |
| MYHV | ≤ 0.2 |
| MNMN | ≤ 0.2 |
| NSER | ≤ 0.2 |
| IPMG | ≤ 0.2 |

| Variant | one-hybrid fitness for binding NBS DNA |
| --- | --- |
| MNVG | ≤ 0.2 |
| YLLC | ≤ 0.2 |
| QMFR | 0.431 |
| QMAN | ≤ 0.2 |
| QMFD | ≤ 0.2 |
| QMFS | 0.251 |
| QMAR | 0.602 |
| QMAP | ≤ 0.2 |
| KGLV | ≤ 0.2 |
| WVEH | ≤ 0.2 |
| QVVS | ≤ 0.2 |
| VVYG | ≤ 0.2 |
| QRRH | 0.779 |
| QRNN | 0.459 |
| QRDP | ≤ 0.2 |
| QCNC | ≤ 0.2 |
| QCNN | 0.208 |
| NRRH | ≤ 0.2 |
| QRRL | 0.364 |
| QRDN | ≤ 0.2 |
| QRDH | 0.381 |
| QRDC | 0.227 |
| QRNC | 0.44 |
| QRDD | ≤ 0.2 |
| WYLT | ≤ 0.2 |

| Variant | one-hybrid fitness for binding NBS DNA |
| --- | --- |
| RDFR | ≤ 0.2 |
| EMRY | ≤ 0.2 |
| KWVR | ≤ 0.2 |
| YLCS | ≤ 0.2 |
| TWCL | ≤ 0.2 |
| SYCN | ≤ 0.2 |
| IVKG | ≤ 0.2 |
| CWPS | ≤ 0.2 |
| QRNQ | 0.439 |
| QRNP | 0.308 |
| QRDQ | 0.215 |
| QCNM | 0.224 |
| QRNM | 0.461 |
| QRNH | 0.598 |
| QREH | 0.258 |
| QSNQ | ≤ 0.2 |
| QRYH | 0.486 |
| QRWH | 0.301 |
| QRDM | ≤ 0.2 |
| QRND | 0.306 |
| KICK | ≤ 0.2 |
| QEKS | ≤ 0.2 |
| LWPC | ≤ 0.2 |
| QDAY | ≤ 0.2 |
| RGRV | ≤ 0.2 |

| Variant | one-hybrid fitness for binding NBS DNA |
| --- | --- |
| KRVS | 0.395 |
| KRKP | ≤ 0.2 |
| KRKM | 0.253 |
| KRKD | ≤ 0.2 |
| KRKN | 0.272 |
| KRKH | 0.482 |
| KRKS | 0.536 |
| KRVD | ≤ 0.2 |
| KRVH | ≤ 0.2 |
| KRYY | ≤ 0.2 |
| KRVY | ≤ 0.2 |
| KRKY | 0.368 |
| AKVL | ≤ 0.2 |
| ALSW | ≤ 0.2 |
| HILV | ≤ 0.2 |
| LNQE | ≤ 0.2 |
| DNHT | ≤ 0.2 |
| YLSD | ≤ 0.2 |
| HLNK | ≤ 0.2 |
| MSFM | ≤ 0.2 |
| LRFR | ≤ 0.2 |
| TEAT | ≤ 0.2 |
| QSRW | 0.254 |
| QTDW | ≤ 0.2 |
| QRRW | 0.384 |

| Variant | one-hybrid fitness for binding NBS DNA |
| --- | --- |
| QTRW | 0.417 |
| QCRW | 0.371 |
| PRYW | ≤ 0.2 |
| PRKW | 0.446 |
| QRDW | ≤ 0.2 |
| QRYW | 0.203 |
| QTYW | ≤ 0.2 |
| PRVW | ≤ 0.2 |
| QPRW | ≤ 0.2 |
| NMRT | ≤ 0.2 |
| KSRN | ≤ 0.2 |
| MPIT | ≤ 0.2 |
| SLCY | ≤ 0.2 |
| ADNG | ≤ 0.2 |
| FLPR | ≤ 0.2 |
| QRKW | 0.411 |
| QCKW | 0.324 |
| QRVW | ≤ 0.2 |
| QTKW | 0.439 |
| QTVW | ≤ 0.2 |
| QSKW | 0.279 |
| NCCT | ≤ 0.2 |
| PANC | ≤ 0.2 |
| PYWD | ≤ 0.2 |
| QGMV | ≤ 0.2 |

| Variant | one-hybrid fitness for binding NBS DNA |
| --- | --- |
| TIMA | ≤ 0.2 |
| FGDS | ≤ 0.2 |
| LKMV | ≤ 0.2 |
| RAKP | ≤ 0.2 |
| RMKY | 0.311 |
| RGVR | ≤ 0.2 |
| RIVR | 0.28 |
| RAVR | 0.277 |
| RGYR | ≤ 0.2 |
| RGKR | 0.38 |
| RIKD | ≤ 0.2 |
| RIKR | 0.675 |
| RMVR | 0.314 |
| RAKR | 0.668 |
| RMKR | 0.738 |
| IRVQ | 0.203 |
| VYLC | ≤ 0.2 |
| TESV | ≤ 0.2 |
| QVNP | ≤ 0.2 |
| GTKF | ≤ 0.2 |
| LEMR | ≤ 0.2 |
| RFPS | ≤ 0.2 |
| QVIH | ≤ 0.2 |
| GACL | ≤ 0.2 |
| RSKR | 0.682 |

| Variant | one-hybrid fitness for binding NBS DNA |
| --- | --- |
| RFKR | 0.522 |
| RWYM | ≤ 0.2 |
| RSKN | ≤ 0.2 |
| RLKR | 0.686 |
| RWVM | 0.413 |
| NFKR | ≤ 0.2 |
| RLKH | 0.35 |
| RSVR | 0.293 |
| RLVR | 0.257 |
| RWKM | ≤ 0.2 |
| RFVR | ≤ 0.2 |
| YFYC | ≤ 0.2 |
| QASC | ≤ 0.2 |
| LDYW | ≤ 0.2 |
| GGII | ≤ 0.2 |
| RPKR | ≤ 0.2 |
| RHKH | 0.326 |
| RCKR | 0.76 |
| RHKR | 0.701 |
| RDKR | ≤ 0.2 |
| RWKR | 0.372 |
| RHVR | 0.248 |
| RWVR | 0.259 |
| RWKP | ≤ 0.2 |
